# Hits are enriched below; roughly 19% of the tested compounds scored in any of these assays.
# IL1B secr inh – inhibitors of inflammasome signaling (IL-1 beta secretion). AID 743279. THP-1 LPS/ATP IL-1B secretion, AlphaLISA, 16 h; stronger effect = lower value. 360,000 tested, 4.7% active. activity change, % at 57.5 µM; in the data active = activity change below about -50%; inconclusive = mostly about -30% to -49%; note: % is set by controls: 0 for no effect and ±100 for the full control effect
#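 Secreted IL-1B measured by AlphaLISA bead assay after 16 h compound exposure of THP-1 cells; compounds (final up to 57.5 uM) added 1 h before LPS (250 ng/mL) and ATP (1.25 mM) stimulation; lower signal means less secretion.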
# HepG2 tox – counter-screen for TGF-b inhibitors: cytotoxicity in HepG2 cells. HepG2 CAGA-GFP viability, ATP luminescence, 18 h. 410,000 tested, 0.76% active. Potency, µM (top dose mostly 46.1 µM), for inactives: at the highest dose activity change, negative = cytotoxicity, usual class: cytotoxic. AID 588856; note: potency is the fitted concentration of half-maximal effect
#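 CellTiter-Glo luminescence gave cytotoxicity after 18 hours at 37 degrees C. The cells were HepG2 CAGA-GFP in 1% FBS DMEM, stimulated with 500 pg/mL TGF-beta after compound addition. %Activity was normalised to no-cell wells (complete cell-killing) and DMSO (no toxicity), and curves were fitted and classified.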
# TDP1 inh – TDP1 (human) enzyme inhibition; 350,000 tested, 0.28% active; recombinant TDP1, AlphaScreen DNA substrate cleavage; AID 485290; Q9NUW8; Potency, µM (doses to about 130 µM), for inactives: top-dose activity change, negative = inhibition, usual class: inhibitors; note: potency is the fitted concentration of half-maximal effect; % is set by controls: 0 for no effect and ±100 for the full control effect; nearly all actives have a fitted effect of over 40% in size
# Target sequence (Q9NUW8 whole entry, looked up): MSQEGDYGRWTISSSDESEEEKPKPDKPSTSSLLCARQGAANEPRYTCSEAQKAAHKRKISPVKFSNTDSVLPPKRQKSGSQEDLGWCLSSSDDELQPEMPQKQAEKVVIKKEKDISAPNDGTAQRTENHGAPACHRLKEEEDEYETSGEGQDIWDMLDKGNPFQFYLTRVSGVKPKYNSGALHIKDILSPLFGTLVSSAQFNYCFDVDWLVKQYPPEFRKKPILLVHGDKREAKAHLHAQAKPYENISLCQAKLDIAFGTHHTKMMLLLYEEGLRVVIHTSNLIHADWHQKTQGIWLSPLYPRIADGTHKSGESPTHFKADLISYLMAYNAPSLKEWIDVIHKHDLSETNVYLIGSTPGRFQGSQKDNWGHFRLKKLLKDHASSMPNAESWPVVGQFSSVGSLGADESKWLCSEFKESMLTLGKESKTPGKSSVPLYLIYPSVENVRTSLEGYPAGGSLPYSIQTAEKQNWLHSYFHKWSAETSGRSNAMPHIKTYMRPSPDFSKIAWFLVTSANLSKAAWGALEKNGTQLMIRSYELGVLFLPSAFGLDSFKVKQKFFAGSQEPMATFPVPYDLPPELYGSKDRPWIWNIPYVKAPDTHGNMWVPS
#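 Steps: enzyme plus compound, 15 min RT; add biotin/phosphotyrosine-FITC oligonucleotide (15 nM final), react 5 min; add donor/acceptor beads (10 ug/ml final), 10 min; read AlphaScreen. Tdp1 at 1 nM final.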
# TDP1 cell noCPT – qHTS for Inhibitors of human tyrosyl-DNA phosphodiesterase 1 (TDP1): qHTS in cells in absence of CPT; DT40 Tdp1-/- hTDP1 cells, no CPT, ATP luminescence, 48 h; AID 686978, 2013; Potency, µM (series often up to 46.2 µM), without a hit: at the top dose activity change, negative = growth inhibition, actives largely listed as inhibitors; 420,000 tested, 15% active; note: potency is the fitted concentration of half-maximal effect; % is set by controls: 0 for no effect and ±100 for the full control effect; nearly all actives have a fitted effect of over 55% in size
#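 Camptothecin absent (DMSO only). Human TDP1-complemented DT40 knockout cells, 400 cells/well, 37 °C for minimum 48 hr; ATP measured via CellTiter-Glo, 30 min dark incubation, luminescence.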
# TGFb inhibitor – blocks TGF-b signaling; Potency, µM (highest dose often 46.1 µM), for inactives: at the top dose activity, negative = inhibition, actives largely listed as inhibitors; 410,000 tested, 1.2% active; HepG2 CAGA-GFP TGF-b/SMAD3 reporter, GFP fluorescence, 18 h; TGF-beta stimulated, 500 pg/mL final; AID 588855; note: potency is the fitted concentration of half-maximal effect; % is set by controls: 0 for no effect and ±100 for the full control effect; nearly all actives have a fitted effect of over 65% in size
#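 Per well, imaged GFP fluorescence of HEPG2 CAGA-GFP cells gives the signal; cells get compound, then TGF-beta (500 pg/mL final), 18 h at 37 degrees C; %Activity versus -TGF-beta and +DMSO controls.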
# DT40 TDP1 CPT – growth inhibition of DT40 Tdp1-/-;hTDP1 cells with camptothecin (screen for TDP1 inhibitors); Potency, µM (top dose mostly 46.2 µM), for the others: top-dose activity change, negative = growth inhibition, usual class: inhibitors; 420,000 tested, 12% active; chicken DT40 Tdp1-/-;hTDP1 cells + 20 nM CPT, ATP luminescence, 48 h; AID 686979; note: potency is the fitted concentration of half-maximal effect; % is set by controls: 0 for no effect and ±100 for the full control effect; nearly all actives have a fitted effect of over 55% in size
#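 Chicken DT40 Tdp1-/- cells stably complemented with human TDP1 were seeded at 400 cells/well in medium containing 20 nM camptothecin, exposed to pin-transferred compounds, and grown at 37 °C for at least 48 hr. Viability was read as ATP luminescence.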
# The depositor's hits bear a star; ? = inconclusive; / = not tested or not shown; [ ] = another dose, or the depositor's remark. Unless noted, calls come from the whole dose curve; as a rule, active = well fitted curve in the direction sought with a large enough effect; inconclusive = small, poorly fitted or top-dose-only effect, or another doubt; inactive = no such curve, though single readings can be large; an effect the other way counts as inactive or inconclusive.
SMILES,IL1B secr inh,HepG2 tox,TDP1 inh,TDP1 cell noCPT,TGFb inhibitor,DT40 TDP1 CPT
O=C(N/N=C/c1c[nH]c2ccccc12)C1CC1c1ccccc1 (stereo not given),26.3,-34.5%,-2.7%,20.6µM*,?,11.6µM*
O=C(Nc1ccc(F)c(Cl)c1)C1CCN(c2ncnc3c2nc2n3CCCCC2)CC1,-19.9,-1.9%,1.8%,18.4µM*,-14.2%,?
COCc1ccc(C(=O)N2CCCC(N3CCN(c4cccc(Cl)c4)CC3)C2)s1 (stereo not given),17.6,-2.6%,/,?,-5.6%,?
CCCCC[C@H](C)N1C[C@@H](COCc2ccccc2)Oc2cc(N3CC[C@H](O)C3)ccc2S1(=O)=O,-7.5,/,/,?,/,?
CCSc1nn(CC(=O)Nc2cccc(CC)c2)c(N)c1S(=O)(=O)c1ccccc1,/,-38.6%,5.3%,14.6µM*,11.2µM*,?
O=C(O)C1C2C=CC(C2)C1C(=O)NCc1ccc(Cl)cc1Cl (stereo not given),-1.8,1.5%,?,-17.8%,-11.7%,-7.6%
O=C(NC(=S)Nc1ccccc1N1CCCC1)c1ccc([N+](=O)[O-])cc1,-20.6,9.0%,1.2%,18.4µM*,-18.6%,25.9µM*
Cc1ccccc1C(=O)N1CCc2c([nH]c3ccccc23)C1C(F)(F)F (stereo not given),-54.7*,4.0%,5.1%,?,?,?
CCN(CCCNC(=O)CCCn1c(=O)[nH]c2ccccc2c1=O)c1cccc(C)c1,?,-23.5%,3.9%,20.6µM*,2.6%,?
NC(=O)c1nsc(C(=O)N(CC(=O)NC2CCCC2)c2cnc3ccccc3c2)c1N,/,/,3.8%,/,/,/
Cc1cc(C(=O)N/N=C/c2ccc([N+](=O)[O-])s2)n[nH]1,-5.6,17.8µM*,-2.7%,5.17µM*,11.2µM*,5.8µM*
COC(=O)C(Cc1ccc(O)cc1)NC(=O)NC12CC3CC(CC(C3)C1)C2 (stereo not given),-62.8*,-2.7%,5.7%,?,-20.6%,-32.6%
CCc1ccc(NC(=O)Cn2c(=O)n(CCCC(=O)NCCc3ccc(OC)c(OC)c3)c(=O)c3ccccc32)cc1,/,4.9%,-2.7%,?,1.1%,?
CCN(CC)c1ccc(NC(=S)NC(=O)c2ccco2)cc1,-18.2,0.9%,9.6%,18.4µM*,?,18.4µM*
Cc1ccccc1C(=O)Nc1ccc2nc(SCC(=O)N3CCc4ccccc43)sc2c1,/,0.1%,-3.6%,3.66µM*,-8.7%,5.17µM*
CCN(CC)c1ccc(/C=N/NC(=O)c2ccco2)c(O)c1,343.6,-15.2%,9.6%,2.59µM*,?,5.17µM*
O=C(COC(=O)Cc1cccc(F)c1)NC(=O)NC1CCCCC1,-1.3,-18.0%,-9.0%,-8.3%,0.2%,11.2%
COc1cccc(C(=O)Nc2nc3c(s2)CCCC3)c1,/,-28.8%,6.8%,?,?,?
CCOC(=O)c1sc2nc(OCc3cccnc3)cc(C)c2c1N,-50.5*,/,/,?,/,?
O=C(CCOc1ccccc1)N(Cc1cccnc1)c1nc2c(F)cccc2s1,/,-98.6%,0.0%,7.31µM*,15.8µM*,13µM*
COc1cc(CNc2ncnc3c2ncn3[C@H]2CN(Cc3ccc4c(c3)OCO4)C[C@@H](CO)O2)cc(OC)c1OC,22.9,1.2%,/,?,3.2%,?
COc1ccc(-c2c(C)nn3c(C(F)(F)F)cc(-c4ccccc4)nc23)cc1,/,5.3%,7.6%,?,5.0%,?
CC(C)(C)C(=O)Nc1ccc2nc(SCC(=O)N3CCCC3)sc2c1,/,3.9%,3.6%,20.6µM*,-16.9%,-84.7%
CCCc1ccc(/C=C2\C(=O)c3ccccc3C(O)=C2C(=O)OCC)cc1,/,/,8.2%,/,/,/
Cc1cc(C(=O)N2CCN(c3ccc([N+](=O)[O-])cc3)CC2)no1,-24.1,0.7%,-1.2%,?,-10.3%,?
SMILES,IL1B secr inh,HepG2 tox,TDP1 inh,TDP1 cell noCPT,TGFb inhibitor,DT40 TDP1 CPT
Cc1cc(N2CCC(C(=O)Nc3ccccc3Cl)CC2)n2nc(C)c(-c3ccc(Cl)cc3)c2n1,/,-4.9%,1.2%,-60.0%,-3.8%,6.7%
CCn1c(C(=O)N2CCCC(C(=O)NCCCc3ccccc3)C2)cc2sccc21 (stereo not given),?,-10.4%,4.9%,?,-12.9%,20.6µM*
CC[N+](C)(C)c1ccc(/C=C/c2ccnc3ccccc23)cc1,/,-74.5%,/,0.112µM*,11.2µM*,0.0794µM*
CCC(C)C(NC(=O)c1ccc(Cl)cc1)C(=O)Nc1cccnc1 (stereo not given),-85.1*,-3.4%,-10.3%,-2.0%,-5.1%,-9.1%
Cc1cc(CNC(=O)CCN2Cc3cc(Cl)ccc3OC(C)C2)nn1C (stereo not given),/,/,/,-9.7%,/,-121.3%[9.04 µM]
CCCC(=O)Nc1sc2c(c1C#N)CCCC2,-2.3,2.3%,7.7%,?,24.1%,-5.4%
OC(c1ccc(Cl)cc1)c1ncc(-c2ccc(Oc3ccccc3)cc2)[nH]1 (stereo not given),?,-98.1%,/,20.6µM*,?,20.6µM*
O=C(c1ccncc1)N1CCC[C@@]2(CCN(Cc3ccncc3)C2)C1,/,/,/,-5.8%,/,?
O=C(Cn1cc(SCc2ccc(Cl)cc2)c2ccccc21)N1CCOCC1,0.0,-25.2%,7.7%,20.6µM*,?,?
CCCCCCNc1ccc(/C=C/c2ccnc3ccccc23)cc1,/,-29.4%,/,12.6µM*,?,15.8µM*
COc1ccc(CCNC(=O)c2ccc3c(c2)N(Cc2c(F)cccc2Cl)C(=O)CS3)cc1OC,/,-19.6%,7.0%,9.2µM*,-5.6%,8.2µM*
O=c1[nH]c(/C(Cl)=C/c2cc(Cl)ccc2O)nc2cc(Cl)ccc12,-104.8*,-13.4%,7.0%,13µM*,-20.9%,13µM*

# Screening results (PubChem)
